# MITF inh – inhibitors of human MITF; inhibition, % at 2.6 µM; AID 1259374; AlphaScreen MITF homodimerization, bead proximity signal; actives 0.91% (n = 650,000); O75030; in the data active = inhibition above about 50%;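 note: 0% = vehicle wells with protein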
# GPR151 activ – activators of human GPR151; Q8TDV0; PathHunter beta-arrestin GPR151 cells, luminescence; activation, % at 11.2 µM; actives 1% (n = 650,000); AID 1508602; in the data active = activation above about 4.9%;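 note: 0% = median of compound wells and 100% = cells with positive control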
# TEAD-YAP block – TEAD-YAP interaction inhibition; inhibition, % at 9.12 µM; HEK-TIYL cells, TEAD-Gal4/YAP UAS-luciferase luminescence; AID 1259422; actives 1.4% (n = 640,000); in the data active = inhibition above about 32%;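 note: 0% = median of test compound wells and 100% = reference inhibitor wells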
# FBW7 activator – activators of human E3 ligase FBW7; Q969H0; AlphaScreen FBW7–phospho-cyclin E peptide binding, activator screen; normalized activity (activation), % at 26.1 µM; actives 0.13% (n = 650,000); in the data active = normalized activity above about 1.9%;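 note: purified mutant Fbw7 with reduced substrate affinity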
# Target sequence (Q969H0 whole entry, looked up): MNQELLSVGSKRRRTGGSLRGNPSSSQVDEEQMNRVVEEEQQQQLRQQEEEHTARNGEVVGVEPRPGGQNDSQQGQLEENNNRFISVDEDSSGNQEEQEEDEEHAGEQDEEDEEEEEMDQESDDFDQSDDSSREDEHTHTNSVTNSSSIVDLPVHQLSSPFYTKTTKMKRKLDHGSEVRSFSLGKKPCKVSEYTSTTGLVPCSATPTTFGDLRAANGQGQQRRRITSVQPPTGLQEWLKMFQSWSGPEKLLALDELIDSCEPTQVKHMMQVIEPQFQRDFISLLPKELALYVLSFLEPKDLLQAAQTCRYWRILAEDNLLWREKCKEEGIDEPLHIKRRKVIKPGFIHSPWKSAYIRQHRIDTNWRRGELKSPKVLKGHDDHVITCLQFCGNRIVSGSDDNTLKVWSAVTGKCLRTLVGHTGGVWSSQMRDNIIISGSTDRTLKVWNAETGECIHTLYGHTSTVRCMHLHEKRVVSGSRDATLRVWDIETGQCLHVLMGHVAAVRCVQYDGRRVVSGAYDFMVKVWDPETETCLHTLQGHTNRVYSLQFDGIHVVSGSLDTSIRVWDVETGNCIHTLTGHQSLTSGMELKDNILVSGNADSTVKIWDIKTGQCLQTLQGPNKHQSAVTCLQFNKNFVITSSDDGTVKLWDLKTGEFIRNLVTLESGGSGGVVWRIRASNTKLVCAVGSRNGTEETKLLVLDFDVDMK
# GPR151 confirm – confirmation of human GPR151 activators; shares compounds with GPR151 activ; GPR151 PathHunter beta-arrestin cells, luminescence, 90 min; % of EA-reagent control over plate median; activation, % at 11.2 µM; 6,700 tested, under 10 active; AID 1508609;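 active = mean percent activation across replicates above the confirmation screen cutoff of 4.91%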
# GPR119 ag – GPR119 activation, counter-screen for GPR151 activators; shares compounds with GPR151 activ; GPR119 PathHunter beta-arrestin cells, luminescence, 90 min; 0 = compound-well median, 100 = enzyme-acceptor control; activation, % at 11.2 µM; actives 0.3% (n = 6,700);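 active = mean percent activation in the counterscreen above 29.09%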;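 note: counterscreen on off-target GPR119 to flag nonselective hits from the GPR151 activator screen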
# Numbers without * were called inactive; / = no result given; ! = a repeat was not active. An excerpt weighted towards active compounds, which were near 3.4% of everything screened.
SMILES,MITF inh,GPR151 activ,TEAD-YAP block,FBW7 activator,GPR151 confirm,GPR119 ag
C=CCN(c1ccc(C(=O)OCC)cc1)S(C)(=O)=O,1,4.9*,-6,0,0,-3
CC(=O)c1cccc(NC(=O)C(C)NS(=O)(=O)c2ccc(F)cc2)c1 (stereo not given),-4,6.3*,-7,0,1,5
CCOC(=O)N1CCN(Cc2cc(=O)oc3ccc(OC)cc23)CC1,12,14*,-23,0,0,1
COc1ccc(-n2cc(C(=O)NC3CCC(C)CC3)c3ccccc3c2=O)cc1 (stereo not given),5,5.0*,2,0,0,8
Cc1nc2c(C(=O)NC3CC3)cnn2c(C)c1Cc1cccc(Cl)c1,4,-1,11,0,/,/
CCOC(=O)COc1ccc2c(=O)c(-c3ccccc3F)c(C)oc2c1,0,6.2*,0,0,-1,-3
Cc1[nH]c2ccc(C(=O)OCC(=O)NC(=O)Nc3ccc4c(c3)OCCO4)cc2c1C,4,1,-19,0,/,/
CCCCOc1ccc(-c2cc(C(=O)OC)c3ccccc3n2)cc1,2,7.5*,0,0,0,-9
c1ccc(C2CCC(N3CCN(C4CCCC4)CC3)CC2)cc1 (stereo not given),19,-1,3,0,/,/
CCCSc1nc2c(c(=O)[nH]c(=O)n2C)n1CC(O)Oc1cccc2ccccc12 (stereo not given),11,6.2*,10,0,0,-8
Cc1cc(C)n2nc(C(=O)N/N=C/c3cc([N+](=O)[O-])ccc3O)nc2n1,3,5.8*,2,-1,-1,-3
COc1cccc(CN2CCN(Cc3cc(Cl)c(O)c(OC)c3)CC2CCO)c1 (stereo not given),-12,6.3*,-17,0,1,6
COC(=O)CN1C(=O)c2cccnc2Oc2ccccc21,47,1,-4,0,/,/
Cc1ccc(C(=O)Nc2cc(C(N)=O)cc(C(N)=O)c2)cc1S(=O)(=O)N1CCCCC1,11,6.4*,-2,0,0,4
O=C(Nc1ccc(Cl)c(Cl)c1)c1ccc(F)c(S(=O)(=O)NC2CCCC2)c1,14,-1,10,0,/,/
COCCNc1nc(-c2cc(C)n(-c3ccccc3F)c2C)cs1,-6,3,18,0,/,/
Cc1c(Cl)cccc1Nc1ccccc1C(=O)O,-1,7.5*!,-6,0,0,6
CNC(=S)Nc1c(F)cccc1F,3,1,-2,0,/,/
COc1cc(/C=C2/C(=O)N(c3ccc(I)cc3)N=C2C)ccc1O,7,5.4*,2,0,-1,2
NC(=O)C1CCN(C(=O)CSCc2c(Cl)cccc2Cl)CC1,-11,6.1*,2,0,0,-3
O=C(CSc1nc2ccccc2o1)Nc1ccccc1Cl,3,-1,-41,0,/,/
COc1ccc(/C=C2\C(=O)N(c3ccc(Cl)c(C(=O)O)c3)N=C2C)cc1OC,2,5.7*,-6,0,0,11
CC(C)c1nc(SCC(=O)NC(C)(C)C)c2ccccc2n1,1,1,11,0,/,/
CCOC(=O)/C=C/C(=O)N1CCCc2ccccc21,3,0,8,0,/,/
CCOC(=O)c1c(NC(=O)CSc2nnc(CNC(=O)c3cccc(F)c3)n2-c2ccc(OCC)cc2)sc2c1CCC2,8,3,8,0,/,/
SMILES,MITF inh,GPR151 activ,TEAD-YAP block,FBW7 activator,GPR151 confirm,GPR119 ag
COc1cc(OC)c(C2C(C#N)=C(N)Oc3n[nH]c(-c4cc(OC)c(OC)c(OC)c4)c32)cc1OC (stereo not given),-13,2,-7,0,/,/
CCOc1ccc(C2Oc3c(OCC)cccc3C3CC(c4cccs4)=NN32)cc1 (stereo not given),8,0,-54,0,/,/
O=C(NCc1ccco1)c1nc2c(nnn2Cc2ccc(F)cc2)c(=O)[nH]1,10,5.3*,8,1,0,-5
CN(Cc1nc(-c2cccnc2)no1)S(=O)(=O)c1ccc(Br)cc1,-10,-2,-6,0,/,/
CCOC(=O)C1=C(C)N=c2s/c(=C\c3ccc(Cl)cc3Cl)c(=O)n2C1c1ccc(N(C)C)cc1 (stereo not given),2,0,3,0,/,/
CCc1nn(CC(=O)NCCN(C)C2CCCCC2)c(=O)c2cc3sc(C)cc3n12,-1,8.6*,-1,0,0,-9
Cc1ccccc1NC(=O)CSc1nc2cc3c(cc2cc1C#N)OCO3,-6,1,6,0,/,/
COc1cc(/C=N/NC(=O)c2cccnc2)cc2sc(=O)oc12,6,-1,-6,0,/,/
CCN(c1cccc(C)c1)S(=O)(=O)c1cc(C(=O)Nc2ccc(C)c(F)c2)ccc1F,12,3,-1,1,/,/
COC(=O)c1ccc(OCCOc2cccc(C)c2)cc1,4,1,-7,0,/,/
O=C(c1c(-c2ccccc2)oc2ccc(O)cc12)N1CCCCC1,-6,4.9*,-4,0,-1,-7
CC1CN(CCC(=O)N2CCN(C3CCCC3)C(=O)C2)Cc2cc(Cl)ccc2O1 (stereo not given),-1,1,11,0,/,/
COC(=O)COc1ccc(/C=C(/C#N)c2ccc([N+](=O)[O-])cc2)cc1Br,3,7.2*,11,0,0,0
O=C(Nc1ccccc1)N[C@H]1C[C@H]2C(=O)N3CCC[C@@H]3C(=O)N2C1,15,10*,-15,1,2,19
CCC(=O)N(CCCN(C)C)c1nc(-c2ccc(Cl)cc2)cs1,-9,6.0*,-3,0,1,10
CCN1C(=O)C(CC(=O)Nc2ccc(OC)cc2)N(Cc2cccs2)C1=S (stereo not given),1,5.9*,-1,0,1,9
O=C(CSc1nc2cc(C(=O)N3CCOCC3)ccc2c(=O)n1-c1ccccc1)c1ccccc1,1,1,18,0,/,/
Fc1ccc(-n2cc(-c3ccccc3)c3c(NCCCN4CCOCC4)ncnc32)cc1,-4,-1,6,0,/,/
O=C1/C(=C\c2cccs2)CC2CC1C/C(=C/c1cccs1)C2=O,24,-2,2,0,/,/
CCOC(=O)C1CCN(Cc2cc(OC)cc(OC)c2)CC1,19,0,4,0,/,/
Cc1ccc(-c2cc(C(F)(F)F)n3nc(C(=O)N4CCN(c5ccccc5)CC4)cc3n2)cc1,1,2,4,0,/,/
CCCNc1cc(N2CCCC2CO)ncn1 (stereo not given),5,0,-6,0,/,/
Cc1nonc1CC(=O)N1CCC(CCC(=O)NCC2CCCO2)CC1 (stereo not given),14,1,-2,0,/,/
COc1ccc(CNC(=O)CCS(=O)(=O)c2ccc3c(c2)n(C)c(=O)c(=O)n3C)cc1,-11,0,4,0,/,/
CCN1CCN(C(=O)c2nc(-c3cccc(F)c3)n3c2CCCCC3)CC1,2,5.5*,9,0,1,3
COc1ccc(OC)c(NC(=O)CCN(C)Cc2ccccc2)c1,-3,11*,-6,0,0,-8
